# PubChem BioAssay (NCI)
# The panel holds about 83,000 compounds, 20% with a hit somewhere; the sample as a whole holds those more often.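 Interpretation: 100, growth as untreated; towards 0, rising growth inhibition; 0, no net growth; 0 to -100, cell death. Compounds scoring below 10 were considered active.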 Unmarked numbers belong to inactive results. Active and inactive are the calls of the source.
# Key:
# Assay in all cases: NCI-60 one-dose screen, 48 h (100 = growth as untreated, 0 = no growth, -100 = all killed)
# SR leukemia = details: 10 µM unless noted
# RPMI-8226 leukemia = details: 10 µM unless noted
# OVCAR-8 ovarian = details: 10 µM unless noted
# OVCAR-5 ovarian = details: 10 µM unless noted
# OVCAR-4 ovarian = details: 10 µM unless noted
# SK-OV-3 ovarian = details: 10 µM unless noted
# IGROV1 ovarian = details: 10 µM unless noted
# OVCAR-3 ovarian = details: 10 µM unless noted
# T-47D breast = details: 10 µM unless noted
# BT-549 breast = details: 10 µM unless noted
# MDA-MB-435 melanoma = details: 10 µM unless noted
# SW-620 colon = details: 10 µM unless noted
# MCF7 breast = details: 10 µM unless noted
# HCT-116 colon = details: 10 µM unless noted
# HCC-2998 colon = details: 10 µM
# KM12 colon = details: 10 µM unless noted
# NCI/ADR-RES ovarian = details: 10 µM unless noted
# HS 578T breast = details: 10 µM
Compound,growth (SR leukemia),growth (RPMI-8226 leukemia),growth (OVCAR-8 ovarian),growth (OVCAR-5 ovarian),growth (OVCAR-4 ovarian),growth (SK-OV-3 ovarian),growth (IGROV1 ovarian),growth (OVCAR-3 ovarian),growth (T-47D breast),growth (BT-549 breast),growth (MDA-MB-435 melanoma),growth (SW-620 colon),growth (MCF7 breast),growth (HCT-116 colon),growth (HCC-2998 colon),growth (KM12 colon),growth (NCI/ADR-RES ovarian),growth (HS 578T breast)
CO[C@H]1C[C@@H]2CC[C@@H](C)[C@@](O)(O2)C(=O)C(=O)N2CCCC[C@H]2C(=O)O[C@H]([C@H](C)C[C@@H]2CC[C@@H](OCCO)[C@H](OC)C2)CC(=O)[C@H](C)/C=C(\C)[C@@H](O)[C@H](OC)C(=O)[C@H](C)C[C@H](C)\C=C/C=C/C=C/1C,11.3%,35.6%,40.9%,50.8%,26.8%,35%,16.3%,63.4%,7.51% (active),42.3%,56.4%,53.7%,35.8%,64.3%,66%,55.3%,–,–
CS(=O)(=O)CCNCc1ccc(-c2ccc3ncnc(Nc4ccc(OCc5cccc(F)c5)c(Cl)c4)c3c2)o1,3.31% (active),-15.4% (active),-26.5% (active),65.2%,-51.2% (active),-6.37% (active),9.76% (active),-63.1% (active),-11.9% (active),8.25% (active),31.2%,-56.1% (active),-39.3% (active),41.2%,-83.6% (active),-34.9% (active),–,–
NC(=O)c1c(OCc2c(F)cc(Br)cc2F)nsc1NC(=O)NCCCCN1CCCC1,-34.4% (active),-26.3% (active),19.4%,-14.8% (active),-41.6% (active),52.2%,–,-34.1% (active),-45.1% (active),-51.2% (active),-58.9% (active),-60.5% (active),1.88% (active),-37.9% (active),-13.8% (active),-4.19% (active),20.2%,–
CC(=O)Nc1cccc(-n2c(=O)n(C3CC3)c(=O)c3c(Nc4ccc(I)cc4F)n(C)c(=O)c(C)c32)c1,46.4%,45.5%,39%,6.47% (active),37%,11.3%,16.9%,85.5%,51.3%,60.7%,27.7%,19%,80.8%,10.6%,-26.9% (active),23%,–,–
COc1ccc2c(c1OC)C(=O)O[C@@H]2[C@H]1c2c(c(C#CC#Cc3ccc(F)c(F)c3)c3c(c2OC)OCO3)CCN1C,60.2%,67.3%,87.9%,96.5%,99.9%,76%,–,104%,–,78.2%,89.7%,104%,94%,59.8%,88.5%,83%,89.3%,101%
CC(C)[C@@H]1CC[C@]2(CO2)[C@@H]2C(=O)OCC(C(=O)O)=C[C@H]21,-4.75% (active),-34.6% (active),4.64% (active),22%,12.7%,15.7%,–,5.83% (active),12.3%,-5.36% (active),-6.19% (active),5.52% (active),45.3%,3.63% (active),4.07% (active),2.53% (active),-12.1% (active),-5.29% (active)
CCc1nc2cc(/C=C/C(=O)NO)ccc2c(=O)n1CCc1ccc(OC)cc1,14.3%,10.3%,15.3%,24.2%,39.1%,6.67% (active),–,-1.22% (active),-2.1% (active),–,7.73% (active),5.44% (active),10.5%,–,48%,23.7%,9.39% (active),41.8%
CC[C@H](CO)Nc1nc(NCc2ccccc2)c2ncn(C(C)C)c2n1,7.1% (active),85.5%,63.8%,50.9%,73.2%,102%,49%,65.2%,48.4%,78.1%,83.6%,69.3%,31.5%,30.1%,74.5%,47.6%,–,–
Cn1cc(-c2cnn3c(N)c(Br)c([C@@H]4CCCNC4)nc23)cn1,4.1% (active),24.3%,50.8%,56.9%,61.2%,38.1%,36.9%,59.8%,59.8%,52.1%,39.1%,63.8%,31.5%,35.8%,53.7%,18.4%,–,–
Clc1ccc2c(NCCCNCc3ccc4c(c3)OCO4)ccnc2c1,-22.9% (active),22%,30.7%,85.8%,59.1%,71.2%,–,63.7%,-0.471% (active),51.5%,-34.6% (active),28.9%,31.5%,36.5%,5.99% (active),65.4%,74.3%,78.9%
COCCN1CCN(Cc2ccc(-c3n[nH]c4c3C(=O)c3c(NC(=O)NN5CCOCC5)cccc3-4)cc2)CC1,-10.3% (active),-37.4% (active),-13.4% (active),9.54% (active),-0.503% (active),-7.89% (active),-10.9% (active),9.5% (active),12.7%,-24.2% (active),-46.4% (active),-25% (active),-33.2% (active),-48.2% (active),-35.8% (active),-66.3% (active),–,–
COc1cc2ncnc(Nc3cccc(Cl)c3F)c2cc1OC(=O)N1CCN(C)C[C@H]1C,62.6%,76.4%,64.2%,46.5%,103%,-6.41% (active),16.4%,69.5%,28.5%,93.8%,94.3%,94.2%,63.2%,87.5%,–,87.8%,–,–
CN1CC[C@@H](c2c(O)cc(O)c3c(=O)cc(-c4ccccc4Cl)oc23)[C@@H]1CO,1.89% (active),3.13% (active),6.68% (active),7.25% (active),-2.68% (active),5.82% (active),–,14%,-8.71% (active),-4.92% (active),-67.9% (active),4.02% (active),4.7% (active),3.53% (active),-25.8% (active),3.84% (active),-3.1% (active),–
CC12O[C@H](C[C@@H](OC(=O)CCC(=O)O)[C@H]1O)n1c3ccccc3c3c4c(c5c6ccccc6n2c5c31)C(=O)NC4=O,0.804% (active),58.7%,37.7%,69.3%,68%,-8.63% (active),–,27.9%,35.8%,-1.04% (active),8.34% (active),36.2%,19.2%,35.6%,41.3%,15.4%,58.7%,19.2%
CCN1/C(=C/C=C/c2n(-c3ccccc3)c3ccc(-c4nc5ccccc5s4)cc3[n+]2CC)N(c2ccccc2)c2ccc(-c3nc4ccccc4s3)cc21,15.5%,8.29% (active),10.6%,31.4%,24.7%,-4.86% (active),–,-0.0306% (active),5.56% (active),-5.34% (active),-41.1% (active),16.7%,11.2%,10.8%,33.3%,10.6%,52.3%,28.2%
CCCCN1CCCC[C@@H]1C(=O)N[C@H](C(=O)N(C)[C@H](CCc1nc(C(=O)N[C@@H](Cc2ccccc2)C[C@H](C)C(=O)OC)cs1)C(C)C)C(C)C,7.34% (active),7.01% (active),82.6%,95.1%,61.3%,75.4%,–,65.2%,45.3%,52.3%,-6.94% (active),85.3%,35.6%,41.5%,67.6%,–,65.4%,90%
